Dicer inh: inhibitors of human Dicer processing of pre-microRNA; cat-ELCCA pre-miR-21 Dicer processing, chemiluminescence; hits give high values; AID 1347074; hit rate 6% among 47,000; z-score at 25 µM; Q9UPY3; in the data active means z-score above about 3, passing the limit was not always enough;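 further: plate controls were vehicle for no effect and no enzyme for full effect; higher signal means more uncleaved substrate so more Dicer inhibition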
Target sequence (Q9UPY3 whole entry, looked up): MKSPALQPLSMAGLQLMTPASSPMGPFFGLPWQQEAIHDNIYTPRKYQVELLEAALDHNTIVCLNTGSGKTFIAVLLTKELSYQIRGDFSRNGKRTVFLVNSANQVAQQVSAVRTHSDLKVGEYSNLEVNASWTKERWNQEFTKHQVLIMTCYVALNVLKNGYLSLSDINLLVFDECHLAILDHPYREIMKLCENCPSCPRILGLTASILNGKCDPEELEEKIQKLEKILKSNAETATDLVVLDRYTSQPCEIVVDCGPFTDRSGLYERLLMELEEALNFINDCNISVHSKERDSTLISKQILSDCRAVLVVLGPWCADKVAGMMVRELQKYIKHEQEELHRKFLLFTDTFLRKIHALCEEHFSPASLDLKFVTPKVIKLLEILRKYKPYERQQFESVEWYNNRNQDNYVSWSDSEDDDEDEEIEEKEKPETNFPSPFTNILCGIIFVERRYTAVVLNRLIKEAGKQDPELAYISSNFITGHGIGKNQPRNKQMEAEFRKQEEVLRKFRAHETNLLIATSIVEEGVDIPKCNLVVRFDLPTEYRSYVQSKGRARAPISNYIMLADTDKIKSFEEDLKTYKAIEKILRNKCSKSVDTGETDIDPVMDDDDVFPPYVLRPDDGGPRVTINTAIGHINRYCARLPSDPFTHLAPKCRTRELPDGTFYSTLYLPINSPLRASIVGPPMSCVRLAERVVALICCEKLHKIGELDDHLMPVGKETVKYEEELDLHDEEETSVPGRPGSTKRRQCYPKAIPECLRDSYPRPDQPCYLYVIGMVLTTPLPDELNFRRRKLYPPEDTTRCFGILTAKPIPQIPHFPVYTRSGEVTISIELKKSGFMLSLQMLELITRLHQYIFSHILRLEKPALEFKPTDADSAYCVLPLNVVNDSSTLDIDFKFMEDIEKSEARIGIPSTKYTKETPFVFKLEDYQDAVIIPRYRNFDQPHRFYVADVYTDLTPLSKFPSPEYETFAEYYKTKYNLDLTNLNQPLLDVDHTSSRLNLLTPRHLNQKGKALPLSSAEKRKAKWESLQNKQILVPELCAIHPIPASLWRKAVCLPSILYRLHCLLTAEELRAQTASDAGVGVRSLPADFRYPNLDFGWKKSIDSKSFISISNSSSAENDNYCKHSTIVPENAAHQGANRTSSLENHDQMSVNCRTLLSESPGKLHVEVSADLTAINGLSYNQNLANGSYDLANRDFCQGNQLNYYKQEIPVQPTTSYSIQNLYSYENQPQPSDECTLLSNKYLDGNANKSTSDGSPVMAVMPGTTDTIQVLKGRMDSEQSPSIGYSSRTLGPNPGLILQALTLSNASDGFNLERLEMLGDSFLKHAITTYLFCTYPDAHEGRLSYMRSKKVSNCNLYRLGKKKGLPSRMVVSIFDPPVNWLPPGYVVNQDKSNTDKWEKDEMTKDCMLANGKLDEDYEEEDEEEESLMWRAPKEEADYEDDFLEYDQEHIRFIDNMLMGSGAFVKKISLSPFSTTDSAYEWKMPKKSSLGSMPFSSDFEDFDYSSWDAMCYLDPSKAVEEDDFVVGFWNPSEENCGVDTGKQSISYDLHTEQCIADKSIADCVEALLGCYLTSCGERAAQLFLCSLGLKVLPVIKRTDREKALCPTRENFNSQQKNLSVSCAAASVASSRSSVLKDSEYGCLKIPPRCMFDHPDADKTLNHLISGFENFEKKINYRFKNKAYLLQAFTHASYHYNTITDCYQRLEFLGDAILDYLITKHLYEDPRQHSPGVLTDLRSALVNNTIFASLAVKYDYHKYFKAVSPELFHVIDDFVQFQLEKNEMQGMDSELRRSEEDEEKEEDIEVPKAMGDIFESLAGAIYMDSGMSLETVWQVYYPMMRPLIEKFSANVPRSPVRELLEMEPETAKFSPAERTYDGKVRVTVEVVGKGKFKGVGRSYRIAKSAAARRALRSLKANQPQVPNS
Numbers without * were called inactive. Many of the other results were omitted from the sample, so hits are more common in it than they were.

SMILES	Dicer inh
CCOC(=O)c1c(C)oc2ccc(NS(=O)(=O)c3ccc(Cl)cc3)cc12	3.6*
CC(=O)O/N=C(\N)COc1ccc(-c2nnco2)cc1	-0.02
CN(C)/C=C/C(=O)c1cccc(Cl)c1F	1
C=CCN(CC=C)S(=O)(=O)c1ccc(C(=O)N2CCCC2)cc1	1.6
Cc1ccc(-c2ccc(C)c([N+](=O)[O-])c2)cc1[N+](=O)[O-]	-2.5
NS(=O)(=O)c1cccc2cc(C(=O)O)c(O)cc12	-1.9
N#Cc1c(-c2ccccc2)c(-c2ccccc2)n[nH]c1=S	0.79
COc1ccc(-c2c(C)oc3cc(O)cc(O)c3c2=O)cc1OC	2
CCOC(=O)c1ccc(Cl)c(NC(=S)N(C)C)c1	-0.41
CCN(CC)c1cccc(Oc2nc([N+](=O)[O-])nn2Cc2ccccc2F)c1	1.4
O=C(Nc1[nH]c2cc([N+](=O)[O-])ccc2c1-c1ccccc1)c1cccs1	1.2
Cc1ccc(S(=O)(=O)Nc2ccc3oc(=O)sc3c2)c(C)c1	1.1
C=C1c2cc(C)c(C)cc2NC(=O)N1c1ccccc1	2.9
COc1ccc(CNc2nc3ccccc3n2C)cc1OC	1.8
COc1ccc(-c2nc3n(n2)C(c2ccc(OC)c(OC)c2)C2=C(CCCC2=O)N3)cc1OC (stereo not drawn)	-0.72
O=C1/C(=C/c2cccs2)CS/C1=C/c1cccs1	-3
Cc1cc([N+](=O)[O-])nn1CC(=O)Nc1ccccn1	-0.84
COc1ccc(C(=O)Oc2cccc3cccnc23)cc1Cl	4.4*
CCOc1c(Br)cc(C2C(C(=O)OC)=C(C)NC3=C2C(=O)c2ccccc23)cc1OC (stereo not drawn)	1.7
Cc1nc2ccc(N3NOC=C3O)cc2s1	1.2
CCCOC(=O)C1=C(C)NC2=C(C(=O)CC(C)(C)C2)C1c1ccccn1 (stereo not drawn)	0.05
C=CCOc1ccc(C2c3c(oc4ccccc4c3=O)C(=O)N2c2ccccn2)cc1 (stereo not drawn)	4.1*
C[C@@H](NCCc1ccc(O)cc1)[C@@H](O)c1ccc(O)cc1	9.7*
Cc1ccc2oc3c(c(=O)c2c1)C(c1ccccc1F)N(c1ccccn1)C3=O (stereo not drawn)	3.3*
CCOc1ccc(C2Nc3cc(C)c(C)cc3NC3=C2C(=O)CC(C)(C)C3)cc1 (stereo not drawn)	-0.05
SMILES	Dicer inh
COC(=O)C1Cc2c([nH]c3ccccc23)C2(CCN(C)CC2)N1 (stereo not drawn)	0.36
CN(C)CCCOC(=O)c1ccc2c(c1)OCCO2	0.14
CCOC(=O)C1CCN(C(=S)NC2CC3C=CC2C3)CC1 (stereo not drawn)	0.1
Cc1nc2c([nH]1)c(=O)n(C)c(=O)n2Cc1ccco1	-0.88
CC1CC(C)(C)N(C(=O)Nc2ccccc2)c2ccccc21 (stereo not drawn)	1.2
CC1(C)CC(=O)C2=C(C1)Nc1nonc1NC2c1ccc2c(c1)OCO2 (stereo not drawn)	-0.49
CCOc1ccc(NC2=NC(c3cc(OC)ccc3OC)n3c(nc(C)cc3=O)N2)cc1 (stereo not drawn)	-0.6
CN1CCN(c2nc3c(c(=O)n(C)c(=O)n3C)n2Cc2ccccc2Cl)CC1	4.2*
C/C(=N/OC(=O)Nc1ccccc1C)c1ccc2c(c1)CCO2	2
O=C(COc1ccc(Cl)cc1)Oc1ccc2c(c1)oc(=O)c1ccccc12	-0.43
COc1cc2cc(OCc3cccc(C)c3)nc(C)c2cc1OC	-1.6
CN1CCN(C(=O)CCC(=O)O)CC1	-0.72
Nc1nc(-c2ccncc2)ncc1S(=O)(=O)c1ccc(C(F)(F)F)cn1	-0.02
O=C(O)Cc1ccc2c3c(cccc13)CC2	-0.44
CC(C)c1ccc(NC(=O)CSc2ncc3c(n2)CC(C)(C)CC3=O)cc1	-1.7
CC1(C)CC(=O)C2=C(C1)OC(N)=C(C#N)C21C(=O)c2ccccc2C1=O	-0.06
Cc1ccc(N2C(=O)SC(Nc3ccc(C(=O)O)cc3)C2=O)cc1 (stereo not drawn)	5.4*
CN1CC(=O)N/C1=N\C(=O)Nc1cccc(Cl)c1	-1.5
O=C(O)/C=C/C(=O)c1ccc(C2CCCCC2)cc1	2.9
CCCn1c(C)cc(C)c(C#N)c1=O	0.64
CCCOc1ccc(C2c3c(oc4ccccc4c3=O)C(=O)N2c2ccccn2)cc1OCC (stereo not drawn)	4.4*
COC(=O)c1sccc1-c1ccc(/C(C)=N/Nc2ccc(F)cc2F)o1	6.2
CCC(=O)Nc1nonc1-c1nc2ccccc2n1CCC(C)C	-2.5
CC1=C(C(=O)OC2CCCCC2)C(c2coc3ccc(C)cc3c2=O)C2=C(CC(C)(C)CC2=O)N1 (stereo not drawn)	1.1
O=C1CC(c2ccc3c(c2)OCO3)c2c(-c3ccccc3)nn(-c3ccccc3)c2N1 (stereo not drawn)	0.02
SMILES	Dicer inh
COc1cccc(NC(=O)c2cc(C)n(Cc3cccs3)c2C)c1	-0.64
CCCCCCCc1c(O)c2cccc3c2n(c1=O)CCC3	-0.37
CCOc1ccc(C2CC(=O)C3=C(C2)Nc2ccccc2NC3c2ccc3c(c2)OCO3)cc1OC (stereo not drawn)	0.9
COC(=O)C1=C(C)NC2=C(C(=O)CCC2)C1c1ccc2c(c1)OCC2 (stereo not drawn)	2.3
CCc1ccc(CN2CCN(C3CCCC(C)C3)CC2)cc1 (stereo not drawn)	3*
CCOc1cc(C2C(C(=O)OC)=C(C)NC3=C2C(=O)CC(c2ccccc2)C3)cc(Cl)c1O (stereo not drawn)	3.7*
COc1ccccc1C1CCN(c2ccc([N+](=O)[O-])c(OC)c2)CC1	3.4*
CCOC(=O)c1c(C)noc1-c1ccco1	7.7*
C/C(N)=N/S(=O)(=O)c1cc(Cl)c(Oc2ccc([N+](=O)[O-])cc2)c(Cl)c1	-0.39
O=S(=O)(c1ccc(F)cc1)N1CCC(N2CCCC2)CC1	2.3
CCc1nc(-c2cc3cc(C)ccc3[nH]c2=O)no1	-0.22
O=C(COC(=O)c1ccccc1Cl)c1ccc(Br)cc1	-0.43
Cc1ccc(-c2n[nH]c(S(C)(=O)=O)c2C#N)cc1	-2.1
S=C(N/N=C/C=C/c1ccccc1)NC1CC2CC1C1C=CCC21 (stereo not drawn)	0.15
CSc1nnc(-c2ccc(S(=O)(=O)N3CCOCC3)s2)n1C	2.8
O=C(O)c1ccccc1NC(C(=O)O)c1ccccc1 (stereo not drawn)	5.5*
Cc1cccc(NC(C(=O)O)c2ccccc2)c1 (stereo not drawn)	5.4*
Fc1ccc(-n2ncc(-c3nnnn3-c3ccccc3)c2-c2cccc(Cl)c2)cc1	0.87
Brc1ccc(CN2CCN(Cc3c[nH]c4ccccc34)CC2)cc1	2.7
Cc1ccc(C2Nc3ccccc3NC3=C2C(=O)CC(c2ccccc2)C3)cc1 (stereo not drawn)	1
COc1ccc(-c2noc(-c3ccc(OC)cc3)n2)cc1	1.3
CCn1cc(C(=O)O)c(=O)c2cc3c(cc21)OCO3	-0.39
NC(=O)c1c(NC(=O)c2ccccc2C(=O)O)sc2c1CCCC2	0.5
COc1nccnc1NS(=O)(=O)c1ccc(NCc2cc(Br)ccc2O)cc1	6.3*
CN(C)S(=O)(=O)c1ccc(C(=O)Nc2nnc(-c3ccc(Br)cc3)s2)cc1	3.2*
Cc1nnc(NC(=O)CSc2nncn2C)s1	0.84
